In PubChem BioAssay (NCATS):
Results filed as inconclusive are left out. Active and inactive are the calls of the source. Unless noted, calls come from the whole dose curve; as a rule, active = well fitted curve in the direction sought with a large enough effect; inconclusive = small, poorly fitted or top-dose-only effect, or another doubt; inactive = no such curve, though single readings can be large; an effect the other way counts as inactive or inconclusive.

How the values were obtained:
[1] = test system: CAOV3; test: Primary qHTS to identify gynecologic anti-cancer compounds using libraries of approved drugs and bioactive compounds (AID 1345084); conditions: Gynecologic cancer cell panel viability, ATPlite luminescence, 48 h; series mostly up to 57.5 µM; note: nearly all actives have a fitted effect of over 55% in size; note: potency is the fitted concentration of half-maximal effect
Method in brief: (§1)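 Five-point cytotoxicity, 48 h drug exposure at 37 C, 5% CO2, on cells seeded 16 h beforehand. ATP content read by ATPlite luminescence.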

[2] = test system: HeLa; test: as above; conditions: Gynecologic cancer cell panel viability, ATPlite luminescence, 48 h; series mostly up to 57.5 µM
Method in brief: as §1

[3] = test system: Hek293T; test: as above; conditions: Gynecologic cancer cell panel viability, ATPlite luminescence, 48 h, control line for the selectivity index; series mostly up to 57.5 µM
Method in brief: as §1

[4] = test system: JEG-3; test: as above; conditions: Gynecologic cancer cell panel viability, ATPlite luminescence, 48 h; series mostly up to 57.5 µM
Method in brief: as §1

[5] = test system: OV90; test: as above; conditions: Gynecologic cancer cell panel viability, ATPlite luminescence, 48 h; series mostly up to 57.5 µM
Method in brief: as §1

[6] = test system: PA-1; test: as above; conditions: Gynecologic cancer cell panel viability, ATPlite luminescence, 48 h; series mostly up to 57.5 µM
Method in brief: as §1

[7] = test system: SKOV3; test: as above; conditions: Gynecologic cancer cell panel viability, ATPlite luminescence, 48 h; series mostly up to 57.5 µM
Method in brief: as §1

[8] = test system: Tov-21-G; test: as above; conditions: Gynecologic cancer cell panel viability, ATPlite luminescence, 48 h; series mostly up to 57.5 µM
Method in brief: as §1

[9] = test system: Tov112D; test: as above; conditions: Gynecologic cancer cell panel viability, ATPlite luminescence, 48 h; series mostly up to 57.5 µM
Method in brief: as §1

[10] = Drug repurposing screens with cells derived from glioblastoma tumor samples (AID 1345199); conditions: GBM patient neurospheres viability, ATP luminescence, 48 h; note: nearly all actives have a fitted effect of over 40% in size; note: potency is the fitted concentration of half-maximal effect; for activity, negative = cell killing: % is set by controls: 0 for no effect and ±100 for the full control effect
Method in brief: (§2)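 Primary testing used CD133+ neurospheres from four GBM patients, seven concentrations, 48 h exposure and ATP-based viability; confirmation added three slower-growing patient lines.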

[11] = test system: astro; test: as above; conditions: viability, ATP luminescence, 48 h; series mostly up to 45.9 µM
Method in brief: as §2

[12] = test system: CASKI; test: Primary qHTS to identify gynecologic anti-cancer compounds using libraries of approved drugs and bioactive compounds (AID 1345084); conditions: Gynecologic cancer cell panel viability, ATPlite luminescence, 48 h; series mostly up to 57.5 µM; note: nearly all actives have a fitted effect of over 55% in size; note: potency is the fitted concentration of half-maximal effect
Method in brief: as §1

[13] = test system: Es-2; test: as above; conditions: Gynecologic cancer cell panel viability, ATPlite luminescence, 48 h; series mostly up to 57.5 µM
Method in brief: as §1

[14] = qHTS assay to identify inhibitors of the type 1 interferon - major histocompatibility complex class I in skeletal muscle: Counter screen cell viability and HiBit confirmation (AID 1347412); conditions: iHSKM muscle cells + IFN-b, HiBiT or CellTiter-Glo, 24 h; Potency: HiBiT unless noted; Viability, at 45.9 µM (top of the series); note: potency is the fitted concentration of half-maximal effect; nearly all actives have a fitted effect of over 60% in size
Method in brief: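 Luminescence read-out: Nano-Glo HiBiT lytic signal from C-terminally HiBiT-tagged HLA-B in CRISPR-edited human myoblasts, plus CellTiter Glo ATP as viability counter screen. IFN-beta 4.0 ng/ml; 24 hrs treatment at 37 C, 5% CO2.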

[15] = biological target: Nuclear receptor subfamily 1 group I member 2 (Rattus norvegicus) (UniProt Q9R1A7); test: qHTS assay for small molecule activators of the rat pregnane X receptor (rPXR) signaling pathway (AID 651751; call rule not given here; note: 0% is about no effect); conditions: rPXR reporter cells, luciferase (One-Glo), 24 h
Sequence of Nuclear receptor subfamily 1 group I member 2 (Rattus norvegicus) (Q9R1A7 whole entry, looked up): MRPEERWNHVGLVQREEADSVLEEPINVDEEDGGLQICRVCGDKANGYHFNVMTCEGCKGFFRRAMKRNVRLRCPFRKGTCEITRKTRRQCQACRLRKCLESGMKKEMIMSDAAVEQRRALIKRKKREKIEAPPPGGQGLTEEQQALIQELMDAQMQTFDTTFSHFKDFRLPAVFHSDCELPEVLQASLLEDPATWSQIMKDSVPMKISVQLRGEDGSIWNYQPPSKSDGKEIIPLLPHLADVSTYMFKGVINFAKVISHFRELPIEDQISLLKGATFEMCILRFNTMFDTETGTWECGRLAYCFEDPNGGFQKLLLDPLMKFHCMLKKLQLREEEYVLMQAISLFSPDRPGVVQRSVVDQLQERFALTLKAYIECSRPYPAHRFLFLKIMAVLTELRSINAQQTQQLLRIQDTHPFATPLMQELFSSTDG

[16] = qHTS assay for small molecule activators of the human pregnane X receptor (PXR) signaling pathway (AID 720659; call rule not given here; note: 0% is about no effect)
[17] = at 45.9 µM (top of the series), tumour line D
[18] = at 46.1 µM (top of the series), tumour line C
[19] = at 20 µM (top of the series), tumour line C
[20] = at 21.2 µM (top of the series), tumour line B
[21] = at 21.2 µM (top of the series), tumour line D
[22] = at 45.9 µM (top of the series), tumour line B

O=c1[nH]c(=O)n([C@H]2C[C@H](O)[C@@H](CO)O2)cc1C(F)(F)F
active: Potency [6] 8.91 µM | Potency [9] 11.2 µM
inactive: Potency [1] | Potency [2] | Potency [3] | Potency [4] | Potency [5] | Potency [7] | Potency [8] | activity, negative = cell killing [10, 17] -28.4% | activity, negative = cell killing [10, 18] -13.3% | Potency [11]

CC1(C)O[C@@H]2C[C@H]3[C@@H]4C[C@H](F)C5=CC(=O)CC[C@]5(C)[C@H]4[C@@H](O)C[C@]3(C)[C@]2(C(=O)CO)O1
inactive: Potency [12] | Potency [13] | Potency [2] | Potency [3] | Potency [4] | Potency [5] | Potency [6] | Potency [7] | Potency [8] | Potency [9] | activity, negative = cell killing [10, 19] -16.9% | activity, negative = cell killing [10, 20] -8.1% | activity, negative = cell killing [10, 21] -28% | activity, negative = cell killing ([10]; at 21.3 µM (top of the series), tumour line A) -15.3% | Potency [11]

COc1cccc2c1C(=O)c1c(O)c3c(c(O)c1C2=O)C[C@@](O)(C(C)=O)C[C@@H]3O[C@H]1C[C@H](N)[C@H](O)[C@H](C)O1
inactive: max response [15] -12.1% | outcome [16]
active: Potency [12] 0.708 µM | Potency [13] 0.708 µM | Potency [2] 4.47 µM | Potency [5] 1.26 µM | Potency [9] 0.398 µM | Potency [14] 0.442 µM

CCCC(=O)Nc1ccc(OCC(O)CNC(C)C)c(C(C)=O)c1 (centres undefined)
inactive: Potency [12] | Potency [13] | Potency [2] | Potency [3] | Potency [4] | Potency [5] | Potency [6] | Potency [7] | Potency [8] | Potency [9] | activity, negative = cell killing [10, 19] -9.42% | activity, negative = cell killing [10, 20] -3.87% | activity, negative = cell killing [10, 21] 11% | Potency [11]

CCN(CCCc1ccccc1)CCCc1ccccc1
inactive: Potency [12] | Potency [13] | Potency [2] | Potency [3] | Potency [4] | Potency [6] | Potency [7] | Potency [8] | Potency [9] | activity, negative = cell killing [10, 19] -18.9% | activity, negative = cell killing [10, 20] 2.05% | Potency [11]
active: Potency [5] 28.2 µM | Potency ([10]; tumour line A) 5.01 µM

C[C@@H]1C[C@H]2[C@@H]3C[C@H](F)C4=CC(=O)C(Cl)=C[C@]4(C)[C@@]3(F)[C@@H](O)C[C@]2(C)[C@@]1(O)C(=O)CO
inactive: Potency [12] | Potency [13] | Potency [2] | Potency [3] | Potency [4] | Potency [5] | Potency [6] | Potency [7] | Potency [8] | Potency [9] | activity, negative = cell killing [10, 22] -15.9% | activity, negative = cell killing [10, 17] -23.3% | activity, negative = cell killing [10, 18] -24.8%

CCCCCCCCCCCCCCCCOP(=O)([O-])OCC[N+](C)(C)C
inactive: Potency [12] | Potency [13] | Potency [3] | Potency [4] | Potency [6] | Potency [7] | Potency [9] | activity, negative = cell killing [10, 22] -7.15% | activity, negative = cell killing [10, 17] -0.719% | activity, negative = cell killing [10, 18] -5.47% | Potency [11]
active: Potency [5] 25.1 µM | Potency [8] 25.1 µM
